GLP1R ag – activates the human GLP-1 receptor | HEK293 GLP-1R CRE-luciferase, luminescence, 4-6 h; cells express a hypersensitive GLP-1R form | 380,000 tested, 0.007% active | Potency, µM (series often up to 45.6 µM), for inactives: at the highest dose activation, usual class: activators | P43220 | AID 624172; also: % of control where 0% means no effect
Target sequence (P43220 whole entry, looked up): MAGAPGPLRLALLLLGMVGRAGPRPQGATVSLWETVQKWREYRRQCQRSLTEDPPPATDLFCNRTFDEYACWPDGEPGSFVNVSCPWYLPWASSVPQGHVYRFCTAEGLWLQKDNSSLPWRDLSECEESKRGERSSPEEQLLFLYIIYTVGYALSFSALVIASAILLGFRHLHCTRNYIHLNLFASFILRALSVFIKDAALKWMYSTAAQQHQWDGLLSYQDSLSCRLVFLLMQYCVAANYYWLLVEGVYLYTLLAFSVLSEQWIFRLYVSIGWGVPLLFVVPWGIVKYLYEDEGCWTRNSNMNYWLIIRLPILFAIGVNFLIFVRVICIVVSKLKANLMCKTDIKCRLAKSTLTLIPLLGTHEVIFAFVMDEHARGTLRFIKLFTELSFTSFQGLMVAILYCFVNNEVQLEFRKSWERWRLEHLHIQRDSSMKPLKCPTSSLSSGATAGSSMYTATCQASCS
HEK293 tox – cytotoxicity in counter-screen for GLP-1R inverse agonists; HEK293 cAMP-luciferase reporter cells, luminescence, 24 h; 410,000 tested, 0.13% active; Potency, µM (top dose mostly 38.3 µM), inactives show at the highest dose activity change, negative = inhibition, usual class: inhibitors;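 also: loss of luciferase light is scored as toxicity; % is scaled to controls: 0 for no effect and ±100 for the full control effect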
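Luminescence readout: signal drop marks cytotoxicity. Plated cells grew 12 h at 37 °C, 5% CO2, received 23 nL compound for 24 h, then got luciferase reagent, read after 12 min at RT.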
BRCA1 expr up – activators of BRCA1 expression; MCF7-BRCA1-FFLuc reporter, luminescence, 48 h; response scale: scaled: vehicle 0%, 10 µM genistein 100%; Potency, µM (series often up to 46.1 µM), for inactives: at the highest dose activation, usual class: activators; 380,000 tested, 1.1% active; also: nearly all actives have a fitted effect of over 80% in size
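Quantitative HTS in MCF7 cells stably reporting BRCA1 expression via firefly luciferase. Compound treatment lasts 48 h at 37 °C in phenol-red free MEM. Activation is expressed relative to genistein at 10 microM and DMSO.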
GLP1R inv ag – inverse agonists of human GLP-1 receptor; P43220; HEK293 GLP-1R CRE-luciferase, luminescence, 24 h; GLP-1R form is constitutively active; Potency, µM (titrated, usually from 38.3 µM), without a hit: top-dose activity change, negative = inhibition, actives largely listed as inhibitors; 410,000 tested, 1.6% active; AID 624417; also: % is scaled to controls: 0 for no effect and ±100 for the full control effect; nearly all actives have a fitted effect of over 55% in size
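Luminescence readout: a drop in cAMP-driven luciferase signal flags inverse agonism at a constitutively active GLP-1R stably expressed in HEK293. Compound exposure lasted 24 hr at 37 deg C, 5% CO2.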
Starred values were filed as active, the others as inactive; [ ] = dose if it differs, or a comment. An excerpt weighted towards active compounds, which were near 2.6% of everything screened. Calls follow the shape of the dose curve; as a rule, active = well fitted curve in the direction sought with a large enough effect; inconclusive = small, poorly fitted or top-dose-only effect, or another doubt; inactive = no such curve, though single readings can be large; an effect the other way counts as inactive or inconclusive. Potency is read from the fitted curve at half-maximal effect.

`CCn1nc(C)c(/C=N/NC(=S)Nc2ccc(Cl)cc2Cl)c1C` gave GLP1R ag 23%, HEK293 tox inconclusive, BRCA1 expr up -11% and GLP1R inv ag 4µM*.
`CSc1ccccc1C(=O)N(C)C(c1ccccc1)c1ccccc1` gave GLP1R ag 5%, HEK293 tox -3%, BRCA1 expr up -45% and GLP1R inv ag 8.9µM*.
`Cc1ccc(Cc2nc3ccccc3nc2SCC(=O)N2CCCCC2)cc1` gave HEK293 tox -1% and GLP1R inv ag inconclusive.
`O=C(NNC(=O)c1ccccc1OCc1ccccc1)c1ccccc1F` gave GLP1R ag 15%, HEK293 tox 1%, BRCA1 expr up 65% and GLP1R inv ag inconclusive.
N#CC1=C(N)NC(SCc2ccc(Br)cc2)=C(C#N)C12CCCCC2 was read as GLP1R ag 1%, HEK293 tox -14%, BRCA1 expr up -20% and GLP1R inv ag 10µM*.
CC1CCCN(c2sc(S(C)(=O)=O)nc2S(=O)(=O)c2ccc(Cl)cc2)C1 (centres undefined) was read as GLP1R ag -3%, HEK293 tox -1%, BRCA1 expr up -29% and GLP1R inv ag inconclusive.
O=C(NCc1cccc(Br)c1)c1ccc(-n2cnc3cccnc32)cc1 was read as HEK293 tox 0% and GLP1R inv ag -9%.
Screening CCC(Cn1nnc2ccccc2c1=O)NC(=O)Nc1cc(Cl)ccc1OC (centres undefined) returned HEK293 tox 3%, BRCA1 expr up -3% and GLP1R inv ag -13%.
`COc1cc(C(=O)Nc2ccc3c(c2)OCCO3)ccc1OC(F)F` gave GLP1R ag 5%, HEK293 tox 2%, BRCA1 expr up 11µM* and GLP1R inv ag 49%.
CCCC(=O)C1=C(O)C(C(=O)OC)C(C)(C)CC1=Nc1cccc2ccccc12 (centres undefined) was read as GLP1R ag -6%, HEK293 tox -4%, BRCA1 expr up -42% and GLP1R inv ag 7.9µM*.
Screening O=[N+]([O-])c1ccc(C=NNc2ccccc2)cc1 returned GLP1R ag -13%, HEK293 tox -8%, BRCA1 expr up 15% and GLP1R inv ag 5µM*.
COc1ccc(CNC(=O)C2CCN(c3nccs3)CC2)cc1 was read as GLP1R ag -13%, HEK293 tox -3%, BRCA1 expr up -16% and GLP1R inv ag -15%.
`CNC(=S)N1CCN(c2nc3ccccc3s2)CC1` gave GLP1R ag 7%, HEK293 tox 2%, BRCA1 expr up 7.1µM* and GLP1R inv ag 8%.
Screening Cc1cccc(NC(=O)C(=O)NCC2CCCO2)c1 (centres undefined) returned GLP1R ag -7%, HEK293 tox -4%, BRCA1 expr up 2.2µM* and GLP1R inv ag 14%.
Screening CC(=O)Oc1ccc2oc(=O)c3c(c2c1)CCCN3C(=O)CN1CCOCC1 returned GLP1R ag -5%, HEK293 tox -3%, BRCA1 expr up -10% and GLP1R inv ag 5%.
Screening CSc1nc(S(C)(=O)=O)nc2[nH]c(=O)[nH]c12 returned GLP1R ag 18%, HEK293 tox 20%, BRCA1 expr up -1% and GLP1R inv ag 36%.
`CNc1ncc(C(=O)c2ccc(F)cc2)s1` gave GLP1R ag 18%, HEK293 tox -10%, BRCA1 expr up inconclusive and GLP1R inv ag 22%.
For COc1ccccc1C1=NOC(CN2C(=O)c3ccccc3S2(=O)=O)C1 (centres undefined) the results were GLP1R ag 2%, HEK293 tox 2%, BRCA1 expr up inconclusive and GLP1R inv ag 50%.
For CC(=O)N1CCc2c(sc3c2c(=O)n(CCc2ccccc2)c(=O)n3CC(=O)Nc2ccccc2F)C1 the results were GLP1R ag 2%, HEK293 tox -16%, BRCA1 expr up -29% and GLP1R inv ag 6%.
`COc1ccc(Nc2nc(-c3ccccc3)nc3ccccc23)c(OC)c1` gave GLP1R ag 28%, HEK293 tox 311%, BRCA1 expr up -39% and GLP1R inv ag 28%.
O=C1CS(=O)(=O)N(Cc2cccc(F)c2)c2ccc(Br)cc21 was read as GLP1R ag -3%, HEK293 tox -6%, BRCA1 expr up -2% and GLP1R inv ag 10µM*.
For Cc1ccc(NC(=O)CCc2c(C)nc3ncnn3c2C)cc1Cl the results were GLP1R ag -1%, HEK293 tox 0%, BRCA1 expr up 2% and GLP1R inv ag 11%.
Screening Cc1ccc(C)c(S(=O)(=O)NCC(c2ccco2)N2CCc3ccccc3C2)c1 (centres undefined) returned GLP1R ag 10%, HEK293 tox -14%, BRCA1 expr up -32% and GLP1R inv ag 11µM*.
For COc1ccc(/C=N/Nc2nccnc2Cl)cc1 the results were GLP1R ag -6%, HEK293 tox inconclusive, BRCA1 expr up -35% and GLP1R inv ag 11µM*.
`Cn1c(SCc2ccccc2F)nnc1-c1ccccn1` gave GLP1R ag -2%, HEK293 tox -2%, BRCA1 expr up 11µM* and GLP1R inv ag 5%.
CCn1c(CN2CCN(Cc3ccc(C)cc3)C(CCO)C2)nc2ccccc21 (centres undefined) was read as GLP1R ag -3%, HEK293 tox -1%, BRCA1 expr up 6% and GLP1R inv ag 6.3µM*.
For Cc1cc(C)nc(OC(C(=O)O)C(OCCc2ccccc2)(c2ccc(F)cc2)c2ccc(F)cc2)n1 (centres undefined) the results were GLP1R ag -6%, HEK293 tox -32%, BRCA1 expr up -36% and GLP1R inv ag 10µM*.
Screening O=[N+]([O-])c1ccccc1/C=C/c1ccnc2ccccc12 returned BRCA1 expr up 4%.
Screening O=C(Cc1ccc(F)cc1)Nc1nc(-c2ccc(F)c(F)c2)cs1 returned GLP1R ag -5%, HEK293 tox -8%, BRCA1 expr up -5% and GLP1R inv ag inconclusive.
For O=C(C1CCCN(S(=O)(=O)c2ccc(Cl)cc2)C1)N(Cc1cccs1)C1CC1 (centres undefined) the results were GLP1R ag 2%, HEK293 tox -12%, BRCA1 expr up -17% and GLP1R inv ag 10µM*.
Screening COc1ccc(/C=C/C(=O)N(CC(C)C)CC(C)C)cc1Br returned GLP1R ag 16%, HEK293 tox -2%, BRCA1 expr up -49% and GLP1R inv ag 11µM*.
Cc1ccccc1NC(=O)/C(=C/c1ccco1)c1ccccc1 was read as GLP1R ag 2%, HEK293 tox -1%, BRCA1 expr up -9% and GLP1R inv ag inconclusive.
Screening CCn1c(CN2CCC(C)CC2)nc2cc(NC(=O)c3cccc([N+](=O)[O-])c3)ccc21 returned HEK293 tox -1% and GLP1R inv ag -35%.
Screening COc1cccc(-c2cnc(C(O)c3cccc(F)c3)[nH]2)c1 (centres undefined) returned GLP1R ag 5%, HEK293 tox -1%, BRCA1 expr up inconclusive and GLP1R inv ag -11%.
`Cc1cc(NC(=O)c2cccn2-c2nnc(N3CCCCC3)s2)ccc1Br` gave HEK293 tox -11% and GLP1R inv ag 10µM*.
Screening Cc1ccc(SC[C@H](C)CN2CC[C@H](C(C)(C)C)CCC2=O)cc1 returned GLP1R ag 10%, HEK293 tox 1%, BRCA1 expr up -7% and GLP1R inv ag 10µM*.
